Bioassay records as filed in PubChem BioAssay.
AmpC inh detg – qHTS Inhibitors of AmpC Beta-Lactamase (assay with detergent) | AmpC hydrolysis of nitrocefin, absorbance 480 nm, 0.01% Triton | Potency, µM (top dose mostly 114 µM), for the others: at the highest dose activity change, negative = inhibition, usual class: inhibitors | hit rate 0.041% among 370,000 | AID 485294, 2010;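 further: potency means the concentration at half of the fitted maximal effect; 0% = no-compound wells and -100% = no-enzyme wells; nearly all actives have a fitted effect of over 25% in size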
Target sequence (P00811 whole entry, looked up): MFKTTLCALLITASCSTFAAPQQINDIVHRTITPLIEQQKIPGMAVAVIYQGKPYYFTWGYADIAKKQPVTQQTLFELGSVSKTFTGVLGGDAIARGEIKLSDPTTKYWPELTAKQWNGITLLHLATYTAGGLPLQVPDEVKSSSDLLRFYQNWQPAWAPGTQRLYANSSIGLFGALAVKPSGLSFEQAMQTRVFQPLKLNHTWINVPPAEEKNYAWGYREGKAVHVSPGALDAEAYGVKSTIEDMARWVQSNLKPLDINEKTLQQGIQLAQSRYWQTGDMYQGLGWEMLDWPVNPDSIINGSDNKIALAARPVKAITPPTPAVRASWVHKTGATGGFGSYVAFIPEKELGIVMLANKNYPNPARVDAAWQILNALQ
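20 mM phosphate pH 7.0 + 0.01% (detergent screen) or 0.0001% Triton X-100; 5.3 nM AmpC reagent; cpd preinc 15 min RT; nitrocefin (800 uM stock) to start; A480 q20 s × 4 min; Activity was normalised to no-enzyme and no-compound control wells.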
HCV inhibitor – qHTS Assay for Inhibitors of Hepatitis C Virus (HCV); Huh7.5.1 HCVcc-Cre infection, luciferase reporter, 44 h; Potency, µM (titrated, usually from 41.8 µM), inactives show top-dose activity change, negative = inhibition, actives largely listed as inhibitors; hit rate 3.4% among 340,000; further: potency means the concentration at half of the fitted maximal effect
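Antiviral activity was scored by luciferase reporter output from cells infected with HCVcc-Cre (~0.5 moi) in presence of compound, 44 h infection period, cells seeded 1,000/well 4 h prior.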
FMDV inh – High Throughput Screening for Foot and Mouth Disease Virus Antivirals. hit rate 1.2% among 410,000. AID 1159524, 2015. FMDV antiviral cell-based qHTS. Potency, µM (top dose mostly 57.9 µM), without a hit: top-dose activity change, negative = inhibition, usual class: inhibitors; calls by dose curve; tested in HEK293T cells; further: read-out not given here; potency means the concentration at half of the fitted maximal effect; nearly all actives have a fitted effect of over 45% in size
AmpC no deterg – qHTS Inhibitors of AmpC Beta-Lactamase (assay without detergent); P00811; AmpC nitrocefin hydrolysis, absorbance 480 nm, 0.0001% Triton; Potency, µM (series often up to 57.1 µM), inactives show at the highest dose activity change, negative = inhibition, usual class: inhibitors; hit rate 0.52% among 330,000; AID 485341, 2010;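 further: potency means the concentration at half of the fitted maximal effect; plate controls were no compound for no effect and no enzyme for full effect; nearly all actives have a fitted effect of over 20% in size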
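20 mM phosphate pH 7.0 + 0.01% (detergent screen) or 0.0001% Triton X-100; 5.3 nM AmpC reagent; cpd preinc 15 min RT; nitrocefin (800 uM stock) to start; A480 q20 s × 4 min; Activity was normalised to no-enzyme and no-compound control wells.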
HCMV antiviral – qHTS Assay for inhibitors of the human cytomegalovirus (HCMV). HFF cells, HCMV-luciferase reporter, 72 h; hits give low values. activity change, negative = inhibition, % at 57.5 µM. hit rate 4.5% among 410,000. AID 1259415, 2018; in the data active means activity change below about -60%; inconclusive means no clear call, values can overlap the other calls; inactive means above about -39%
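Steps: HFFs plated, 16 h 37C; compounds added; HCMV-luciferase added to MOI 1 PFU/cell; 72 h 37C; OneGlo reagent, 5 min room temperature; luminescence read, normalized to controls.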
Starred values were filed as active, the others as inactive; ? = inconclusive; nt = not tested or not shown; [ ] = remark or other dose. In the library only some 7.3% were active in any assay of this set; here they are far more common. Unless noted, the call rests on the fitted dose curve; in most records, active means well fitted curve in the direction sought with a large enough effect; inconclusive means small, poorly fitted or top-dose-only effect, or another doubt; inactive means no such curve, though single readings can be large; an effect the other way counts as inactive or inconclusive. Unless noted, on the % scale 0 is the no-effect control and ±100 the full control effect.

SMILES	AmpC inh detg	HCV inhibitor	FMDV inh	AmpC no deterg	HCMV antiviral
COc1cc2ccccc2cc1C(=O)Nc1ccc(CN2CCOCC2)cc1	-10%	6.3µM*	39%	85%	-3
Cc1ccc(CN(C)CC(=O)Nc2ccccc2C(=O)NC2CC2)o1	2%	-5%	-8%	-7%	-20
CCCCc1c(-c2ccccc2OC)ncn1CCc1ccc(OC)cc1	nt	nt	22µM*	nt	-64*
O=C1CCC(=O)N1CN(C(=O)c1ccco1)c1ccc(Cl)c(Cl)c1	5%	1%	8%	0%	-33
CCOC(=O)c1c(NC(=O)CSc2nc3c(c(=O)n(C)c(=O)n3C)n2C(C)C)sc(C)c1C	0%	1%	nt	-4%	nt
CCCc1cc(C(N)=O)c(NC(=O)c2ccoc2C)s1	-14%	7.1µM*	14%	-15%	22
Cc1cccn2c(=O)c(/C=C(\C#N)C(=O)NC3CCS(=O)(=O)C3)c(Oc3ccccc3Cl)nc12 (stereo not drawn)	0%	-15%	20µM*	62%	59
Cc1nnsc1S(=O)c1ccc(Br)cc1 (stereo not drawn)	-5%	-16%	0%	-18%	-63*
COc1cccc(N2C(=O)/C(=C/c3ccc(C)o3)C(=O)NC2=S)c1	-1%	17%	18µM*	-46%	29
CN1OC[C@@H]2CN[C@H](c3ccc(-c4ccc(C#N)cc4)cc3)C[C@@H]21	nt	nt	25%	nt	57
O=C1c2cccc(NCCNCCO)c2C(=O)c2cccc(NCCNCCO)c21	nt	?	0%	nt	-99*
C#CCn1c(=NC(=O)c2ccc(Cl)s2)sc2cccc(OC)c21	-13%	-4%	14%	?	5
N#CCCN(C(=O)COC(=O)c1cc(S(=O)(=O)N2CCOCC2)ccc1Cl)c1ccc(F)cc1	?	-7%[8.37 µM]	-20%	136%	-71*
O=C(Cc1ccccc1)N/N=C/c1ccc[nH]1	3%	9%	-16%	-10%	?
CCOc1ccccc1NC(=O)c1ccc(CN2CCc3ccccc3C2)cc1	-1%	?	-11%	-23%	1
CCn1c(=O)c2cc(C(=O)N(C)c3ccccc3F)sc2c2ccccc21	9%	1µM*	-26%	-8%	?
Cc1ccc(NC(=O)c2ccccc2NS(=O)(=O)c2ccc(F)cc2)cc1S(=O)(=O)N1CCCCC1	-10%	?	?	-4%	-98*
Cc1cccc(-n2c(-c3csc4ccccc34)n[nH]c2=S)c1	-11%	-12%	-22%	-44%	-70*
O=C1C(n2ccc3ccccc32)c2cc(Cl)ccc2N1Cc1ccc(Cl)nc1 (stereo not drawn)	nt	nt	nt	nt	-31
CCCCCN(C(=O)COC(=O)c1ccc(C)cc1)c1c(N)n(CCCC)c(=O)[nH]c1=O	1%	?	-15%	-18%	0
CC(=O)C1=C(S(=O)(=O)c2ccc(C)cc2)CS(=O)(=O)C1	2%	-9%	?	-16%	-100*
CN(C)CCCN(C(=O)c1ccc(S(=O)(=O)N2CCc3ccccc32)cc1)c1nc2c(Cl)cccc2s1	-3%	-27%	-18%	147%	-4
COc1cc(OC)c(OC)cc1CN1CCc2nc(N3CCN(c4ccccc4F)CC3)ncc2C1	-6%	nt	11µM*	nt	-21
CC12Nc3ccccc3C(=O)N1Cc1cnnn1-c1cc3c(cc12)OCO3 (stereo not drawn)	nt	nt	nt	nt	-3
Cn1c(CNc2ccc(Cl)cc2)nc2ccccc21	-2%	20µM*	-3%	-37%	296
SMILES	AmpC inh detg	HCV inhibitor	FMDV inh	AmpC no deterg	HCMV antiviral
O=C(/C=C/c1ccccc1)/C=C/c1ccccc1	0%	?	?	-41%	-73*
Fc1ccccc1Sc1ccccc1CNC1=NCCN1	0%	?	-17%	-1%	-61*
CC[n+]1c(/C=C/N(C)c2ccccc2)sc2ccc(Cl)cc21	-12%	?	nt	-6%	-97*
CCCCN(C)CCNC(=O)c1cc(=O)[nH]c2ccc(S(=O)(=O)N3CCCCCC3)cc12	8%	nt	-11%	nt	6
CSc1ccc(Cl)c(C(=O)N2CCN(c3ncccn3)CC2)c1	?	14%	-17%	-4%	6
COC(=O)Nc1ccc(S(=O)(=O)N2CCCc3ccccc32)cc1	-3%	3.2µM*	-8%	-28%	-62*
COc1ccc(Nc2nc(-c3sc(N)nc3C)cs2)cc1	-2%	?	-14%	-16%	139
CC(O)CSc1nc2c(c(=O)[nH]c(=O)n2C)n1CC(O)COc1ccccc1 (stereo not drawn)	-15%	14%	-13%	-4%	-94*
CCOc1ccc(N2C(=O)CN(CC(=O)OC)C2=S)cc1	-7%	11%	14%	10%	-69*
O=C(NC(C(=O)N/N=C/c1c2ccccc2cc2ccccc12)c1n[nH]c(=O)c2ccccc12)c1ccccc1 (stereo not drawn)	-3%	2.5µM*	-9%	-16%	49
CC(Sc1nc2ccccc2c(=O)n1CC1CCCO1)C(=O)N(C)c1ccccc1 (stereo not drawn)	-17%	?	?	100%	?
Cc1c(C(=O)NCCc2ccncc2)cnn1-c1nccc(-c2ccccc2C(F)(F)F)n1	nt	nt	-20%	nt	nt
COc1ccc(NC(C)=O)cc1NC(=O)c1cccc(S(=O)(=O)N2CCc3ccccc32)c1	5%	10µM*	-24%	187%	-1
Cc1ccc2[nH]c3c(c2c1)CN(C(=O)CN1CCN(c2cccc(C)c2C)CC1)CC3	-6%	6.3µM*	?	104%	20
CC1(C)CC(=O)C(N=Nc2cc(Cl)c(Cl)c(Cl)c2)=C(O)C1	-5%	-28%	28%	-38%	4
CC(=O)c1ccc2c(c1)C1C(Cl)C(Sc3ccccc3[N+](=O)[O-])CC1C(C(=O)O)N2 (stereo not drawn)	?	35µM*	-23%	-46%	-17
CCOc1ccccc1NC(=O)CN1C(=O)COc2ccc(S(=O)(=O)N3CCCCC3)cc21	?	nt	-9%	nt	-15
